Laboratory results from PubChem BioAssay (NCATS).
Results filed as inconclusive are left out. Activity calls are given as the source filed them. Unless noted, the call rests on the fitted dose curve; in most records, active means well fitted curve in the direction sought with a large enough effect; inconclusive means small, poorly fitted or top-dose-only effect, or another doubt; inactive means no such curve, though single readings can be large; an effect the other way counts as inactive or inconclusive.

What was measured:
[1] = qHTS Assay for Identifying Gametocytocidal Compounds (AID 743244);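 further: on the % scale 0 is the no-effect control and ±100 the full control effect; actives lower the fluorescent signal which means gametocytes are killed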; conditions: P. falciparum 3D7 stage III-V gametocytes, alamarBlue, 72 h; max response: stronger effect = lower value
Summary of the method: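 P. falciparum 3D7 stage III–V gametocytes (20,000 cells/well) were exposed to compounds for 72 h at 37 °C, 5% CO2. AlamarBlue was then added for 24 h; decreased resorufin fluorescence (Ex 525/Em 598 nm) indicated loss of viability.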

[2] = qHTS assay for cell viability of HEK293 cells (AID 743288); conditions: ATP luminescence (CellTiter-Glo), 18 h; max response: stronger effect = lower value; further: on the % scale 0 is the no-effect control and ±100 the full control effect; nearly all actives have a fitted effect of over 50% in size
Summary of the method: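 Luminescent ATP quantitation served as the viability read-out. Cells (parental HEK293, 2,000/well) received compounds after at least 5 h at 37 C and were exposed for 18 h before a 30 min room-temperature reagent step.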

[3] = qHTS assay for cell viability of the p53RE-bla HCT-116 cell line (AID 743292); further: nearly all actives have a fitted effect of over 55% in size; further: potency means the concentration at half of the fitted maximal effect
Summary of the method: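 CellSensor p53RE-bla HCT-116 cells (4,000/well) pre-incubated 5 h at 37 C, then exposed to compounds in DMSO for 16 h at 37 C. Viability read as ATP content by CellTiter-Glo luminescence after 30 min at room temperature.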

[4] = qHTS profiling of the MIPE4 collection as inhibitors of Plasmodium falciparum (3D7) proliferation (AID 743344; call rule not given here;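 further: scaled between DMSO vehicle wells and 0.29 µM artemisinin as full inhibition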); conditions: P. falciparum 3D7 in erythrocytes, SYBR Green DNA fluorescence, 72 h; at 28.5 µM (top of the series) unless noted
Summary of the method: (§1)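 Erythrocytes infected with P. falciparum (0.3% parasitemia, 2.5% hematocrit) incubated with compounds 72 h at 37 C, 5% CO2. Lysis with saponin/Triton buffer containing SYBR Green I, overnight at room temperature in the dark; DNA fluorescence (485/535 nm) normalised to 0.29 uM artemisinin and DMSO.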

[5] = qHTS profiling of the MIPE4 collection as inhibitors of Plasmodium falciparum (DD2) proliferation (AID 743345; call rule not given here); conditions: P. falciparum Dd2 in erythrocytes, SYBR Green DNA, 72 h; at 28.5 µM (top of the series) unless noted
Summary of the method: as §1

[6] = qHTS profiling of the MIPE4 collection as inhibitors of Plasmodium falciparum (DD2) proliferation (Rep 2) (AID 743346; call rule not given here); conditions: P. falciparum Dd2 in erythrocytes, SYBR Green DNA, 72 h; at 28.5 µM (top of the series) unless noted
Summary of the method: as §1

[7] = qHTS profiling of the MIPE4 collection as inhibitors of Plasmodium falciparum (HB3) proliferation (AID 743347; call rule not given here;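 further: plate controls were DMSO vehicle wells for no effect and artemisinin wells for full effect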); conditions: P. falciparum HB3 in erythrocytes, SYBR Green DNA, 72 h; at 28.5 µM (top of the series) unless noted
Summary of the method: as §1

[8] = High-throughput drug toxicity screening in the BPDCN cell line Gen2.2 (AID 1224824; call rule not given here;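 further: cells exposed to compounds for 48 h before reading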); conditions: Gen2.2 BPDCN cells; at 45.8 µM (top of the series) unless noted
Summary of the method: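 Readout is ATP luminescence from Gen2.2 cells after two days of drug exposure in serum-containing medium at 37 °C. Values express percent activity, with vehicle defining full signal and 9.2 uM bortezomib defining zero.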

[9] = High-throughput drug toxicity screening in the BPDCN cell line Cal-1 (AID 1224825; call rule not given here); conditions: Cal-1 BPDCN cell viability, qHTS; at 45.8 µM (top of the series) unless noted
Summary of the method: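 Cal-1 cells, 500 per well in phenol-red-free RPMI with 10% FBS, exposed to compounds for 48 hours at 37C, 5% CO2. Viability read by CellTiter-Glo luminescence; percent activity normalized to DMSO (100%) and 9.2 uM bortezomib final (0%).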

[10] = qHTS assay for measurement of the activity of small molecule inhibitors on Zika virus induced Caspase-3 activity in human iPSC derived neural progenitor cells (hNPCs) (AID 1224857); further: % of control where 0% means no effect; nearly all actives have a fitted effect of over 65% in size
Summary of the method: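 hNPCs seeded 350 cells/well, cultured 16–20 h; compounds added 1 h before ZIKV (2 FFU/cell), 37 C 6 h. Caspase-Glo 3/7 luminescence after 30 min RT; % inhibition from induction scaled to uninfected (0%) and infected (100%) wells.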

[11] = qHTS assay for measurement of the activity of small molecule inhibitors on Zika virus induced Caspase-3 activity in human astrocytoma cells (AID 1224859);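 further: plate controls were ZIKV-infected untreated cells for no effect and uninfected cells for full effect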
Summary of the method: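 Luminescence read-out (Caspase-Glo 3/7, 30 min RT) of caspase activity in SNB-19 cells infected 6 h with ZIKV, 2 FFU/cell, after 1 h compound pretreatment; % inhibition from induction normalised to uninfected (0%) and infected (100%) wells.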

[12] = qHTS Screen of the MIPE 4.0 Collection Against Ewings Sarcoma (RDES) (AID 1259252); further: nearly all actives have a fitted effect of over 35% in size; further: potency means the concentration at half of the fitted maximal effect
Summary of the method: (§2)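 Dose series incubated 48 h with cells in RPMI plus 5% FBS, glutamine and penicillin/streptomycin; cell viability then quantified via CellTiter-Glo.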

[13] = qHTS Screen of the MIPE 4.0 Collection Against Ewings Sarcoma (EW8) (AID 1259255); further: nearly all actives have a fitted effect of over 35% in size; further: potency means the concentration at half of the fitted maximal effect;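 on viability: 100% = DMSO-treated cells and 0% = medium-only wells without cells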
Summary of the method: as §2

[14] = qHTS Screen of the MIPE 4.0 Collection Against Ewings Sarcoma (TC32) (AID 1259256); further: nearly all actives have a fitted effect of over 45% in size; further: potency means the concentration at half of the fitted maximal effect
Summary of the method: as §2

[15] = qHTS assay to identify small molecule inhibitors of chordoma cells - UCH-1 (AID 1259355); further: on the % scale 0 is the no-effect control and ±100 the full control effect; nearly all actives have a fitted effect of over 55% in size
Summary of the method: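 Cells (800/well) were seeded and left overnight at 37 C, 5% CO2, then treated with drugs at 15 concentrations plus a combination mix of auranofin, camptothecin, doxorubicin, rubitecan and topotecan. Viability after 48hr was read by CellTiter-Glo luminescence.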

[16] = qHTS Screen of the MIPE 4.0 Collection Against Ewings Sarcoma (TC71) (AID 1259253); further: nearly all actives have a fitted effect of over 40% in size; further: potency means the concentration at half of the fitted maximal effect
Summary of the method: as §2

[17] = target: Hexokinase-4 (Homo sapiens) + Glucokinase regulatory protein (Homo sapiens) (UniProt P35557+Q14397); test: qHTS assay for inhibitors of recombinant human GCK-GKRP interaction: HTRF assay (AID 743207);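 further: 0% = DMSO with GCK present and -100% = DMSO wells lacking GCK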
Summary of the method: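 Titration screening format: recombinant GST-GCK and FLAG-GKRP at 5 nM, S6P at 2 uM, labelled anti-tag antibodies, 60 min at RT, dual-wavelength HTRF readout.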

Sequence of Hexokinase-4 (Homo sapiens) + Glucokinase regulatory protein (Homo sapiens) (P35557 whole entry, looked up): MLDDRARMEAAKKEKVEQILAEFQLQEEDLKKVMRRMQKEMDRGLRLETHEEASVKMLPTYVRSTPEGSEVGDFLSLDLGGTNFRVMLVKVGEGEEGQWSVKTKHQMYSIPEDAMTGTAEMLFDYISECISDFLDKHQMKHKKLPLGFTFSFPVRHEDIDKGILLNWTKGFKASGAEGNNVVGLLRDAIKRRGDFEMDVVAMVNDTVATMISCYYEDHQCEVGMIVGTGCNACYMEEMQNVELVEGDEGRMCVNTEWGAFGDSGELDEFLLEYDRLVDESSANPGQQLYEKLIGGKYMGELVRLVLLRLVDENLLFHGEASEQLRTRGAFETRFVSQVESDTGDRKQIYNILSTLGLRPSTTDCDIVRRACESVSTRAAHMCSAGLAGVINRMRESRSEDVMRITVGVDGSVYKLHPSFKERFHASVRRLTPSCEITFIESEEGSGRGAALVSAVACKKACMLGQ
Sequence of Hexokinase-4 (Homo sapiens) + Glucokinase regulatory protein (Homo sapiens) (Q14397 whole entry, looked up): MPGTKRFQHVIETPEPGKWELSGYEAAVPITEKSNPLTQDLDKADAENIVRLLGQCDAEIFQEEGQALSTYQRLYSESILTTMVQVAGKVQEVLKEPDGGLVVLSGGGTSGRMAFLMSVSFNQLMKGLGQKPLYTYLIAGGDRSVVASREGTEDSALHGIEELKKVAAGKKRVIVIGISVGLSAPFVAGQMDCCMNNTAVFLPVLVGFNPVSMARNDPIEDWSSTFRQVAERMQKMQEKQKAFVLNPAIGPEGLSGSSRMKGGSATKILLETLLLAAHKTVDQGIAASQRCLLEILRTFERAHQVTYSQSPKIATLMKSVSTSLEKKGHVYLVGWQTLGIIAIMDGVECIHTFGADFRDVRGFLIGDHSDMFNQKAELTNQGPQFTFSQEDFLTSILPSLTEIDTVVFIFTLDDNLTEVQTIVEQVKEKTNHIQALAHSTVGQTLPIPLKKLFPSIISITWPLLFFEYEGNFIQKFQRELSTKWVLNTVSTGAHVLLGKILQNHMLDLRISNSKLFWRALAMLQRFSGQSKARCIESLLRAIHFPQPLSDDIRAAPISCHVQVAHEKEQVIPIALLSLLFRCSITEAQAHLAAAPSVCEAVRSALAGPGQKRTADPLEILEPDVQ

For `Cc1ncc([N+](=O)[O-])n1CCO`, the max response [1] was -1.29% (inactive), the max response [2] was -4.68% (inactive) and the Potency [3] was “inactive”. The parasite growth, % of DMSO control [4] was 88.2%, the parasite growth remaining, % of DMSO control (lower = more inhibition) [5] was 101% and the parasite growth, % of control (lower = inhibition) [6] was 96.3%. The growth, % of control [7] was 85.1%, the cell viability, % of control (lower = more cytotoxic) [8] was 180% and the viability (% of control) [9] was 76.6%. For the same compound, the Potency [10] was “inactive”, the Potency [11] was “inactive” and the Potency [12] was “inactive”. The Potency [13] was “inactive”, the Potency [14] was “inactive” and the Potency [15] was “inactive”.
With `Cc1c(-c2ccc(O)cc2)n(Cc2ccc(OCCN3CCCCCC3)cc2)c2ccc(O)cc12` the cell viability, % of control (lower = more cytotoxic) [8] was 158%, the viability (% of control) [9] was 121% and the Potency [11] was “inactive”. For the same compound, the Potency [12] was “inactive”, the Potency [16] was “inactive” and the Potency [13] was “inactive”. The Potency [14] was “inactive”.
In the case of `Nc1nc(N)c2nc(CNc3ccc(C(=O)NC(CCC(=O)O)C(=O)O)cc3)cnc2n1` (centres undefined), the outcome [17] is reported as “inactive”, the max response [1] is reported as 32.7% (inactive) and the Potency [3] is reported as 89.1 nM (active). It also gave a parasite growth, % of DMSO control [4] of 25%, a parasite growth remaining, % of DMSO control (lower = more inhibition) [5] of 7.65% and a parasite growth, % of control (lower = inhibition) [6] of 21%. For the same compound, the growth, % of control [7] was 23.4%, the cell viability, % of control (lower = more cytotoxic) [8] was 23.1% and the viability (% of control) [9] was 9.27%. For the same compound, the Potency [10] was “inactive”, the Potency [11] was “inactive” and the Potency [12] was 16.6 nM (active). For the same compound, the Potency [16] was 13.2 nM (active), the Potency [14] was 33.2 nM (active) and the Potency [15] was “inactive”.
In the case of `OC(Cn1cncn1)(Cn1cncn1)c1ccc(F)cc1F`, the max response [1] is reported as -0.14% (inactive), the max response [2] is reported as -6.93% (inactive) and the Potency [3] is reported as “inactive”. The parasite growth remaining, % of DMSO control (lower = more inhibition) [5] was 101%, the cell viability, % of control (lower = more cytotoxic) [8] was 66.2% and the viability (% of control) [9] was 114%. The Potency [10] was “inactive”, the Potency [11] was “inactive” and the Potency [12] was “inactive”. For the same compound, the Potency [13] was “inactive”, the Potency [14] was “inactive” and the Potency [15] was “inactive”.
For `CCCCOc1ccc(CC(=O)NO)cc1`, the max response [1] was 1.51% (inactive), the parasite growth, % of DMSO control [4] was 11.6% and the parasite growth remaining, % of DMSO control (lower = more inhibition) [5] was 14.7%. The parasite growth, % of control (lower = inhibition) [6] was 16.4%, the growth, % of control [7] was 5.4% and the cell viability, % of control (lower = more cytotoxic) [8] was 37%. For the same compound, the viability (% of control) [9] was 29%, the Potency [10] was “inactive” and the Potency [11] was “inactive”. The Potency [12] was 6620 nM (active), the Potency [13] was 10500 nM (active) and the Potency [14] was 5260 nM (active). The Potency [15] was “inactive”.
For `CN(C)CCc1c[nH]c2ccc(CS(=O)(=O)N3CCCC3)cc12`, the parasite growth, % of DMSO control [4] was 94.3%, the parasite growth remaining, % of DMSO control (lower = more inhibition) [5] was 92.8% and the growth, % of control [7] was 70.4%. For the same compound, the cell viability, % of control (lower = more cytotoxic) [8] was 25%, the viability (% of control) [9] was 93.3% and the Potency [10] was “inactive”. The Potency [11] was “inactive”, the Potency [12] was “inactive” and the Potency [13] was “inactive”. For the same compound, the Potency [14] was “inactive” and the Potency [15] was “inactive”.
For `CN(Cc1cc(Br)cc(Br)c1N)C1CCCCC1`, the max response [1] was -1.96% (inactive), the parasite growth, % of DMSO control [4] was 44.4% and the parasite growth remaining, % of DMSO control (lower = more inhibition) [5] was 113%. It also gave a growth, % of control [7] of 62.3%, a cell viability, % of control (lower = more cytotoxic) [8] of 226% and a viability (% of control) [9] of 107%. For the same compound, the Potency [10] was “inactive”, the Potency [11] was “inactive” and the Potency [12] was “inactive”. The Potency [13] was “inactive” and the Potency [14] was “inactive”.
